Compound activity: PubChem BioAssay, National Center for Advancing Translational Sciences (NCATS)
hNpr1 antagonist = Natriuretic polypeptide receptor (hNpr1) antagonism - Primary qHTS; HEK293 hNpr1 GloSensor cGMP, ANP-stimulated luminescence; 1.6% of 76,000 active; Potency, µM (top dose mostly 46.3 µM), hits mostly inhibitors; calls by dose curve; further: nearly all actives have a fitted effect of over 60% in size
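HEK293 cells stably expressing human Npr1 and cGMP GloSensor pGS-40F, loaded 2 h with 2% GloSensor reagent, given compound 30 min at room temperature. Luminescence read before and 20 min after 0.1 nM hNppA.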
FLuc inh = Firefly luciferase inhibition profiling of diverse chemical library using quantitative high-throughput screening | purified P. pyralis luciferase, luminescence, biochemical | Potency, µM (doses to about 115 µM), hits mostly inhibitors | 2.5% of 76,000 active | AID 1347043, 2019; further: nearly all actives have a fitted effect of over 65% in size
Target sequence (P08659 whole entry, looked up): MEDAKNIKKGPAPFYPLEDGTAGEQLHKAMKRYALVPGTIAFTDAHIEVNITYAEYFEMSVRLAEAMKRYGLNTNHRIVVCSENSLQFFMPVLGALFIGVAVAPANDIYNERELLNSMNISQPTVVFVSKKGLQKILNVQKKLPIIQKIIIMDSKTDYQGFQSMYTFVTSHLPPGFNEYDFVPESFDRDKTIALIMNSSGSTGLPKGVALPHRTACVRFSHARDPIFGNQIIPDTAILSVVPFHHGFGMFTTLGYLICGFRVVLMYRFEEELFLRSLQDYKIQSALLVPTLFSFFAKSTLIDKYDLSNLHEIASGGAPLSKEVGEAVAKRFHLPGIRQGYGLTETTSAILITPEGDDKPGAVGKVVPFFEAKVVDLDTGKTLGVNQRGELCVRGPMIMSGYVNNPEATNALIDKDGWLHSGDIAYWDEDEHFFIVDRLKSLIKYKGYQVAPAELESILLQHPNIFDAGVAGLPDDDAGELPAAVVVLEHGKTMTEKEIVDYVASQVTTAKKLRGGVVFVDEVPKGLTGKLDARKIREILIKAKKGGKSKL
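Purified 10nM P. pyralis luciferase with 10uM D-luciferin and 10uM ATP in 50mM Tris acetate pH 7.5, 10mM Mg acetate, 0.01% Tween-20, 0.05% BSA. qHTS titration; luminescence read by CCD imager.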
3T3 cytotox = Cytotoxic Profiling in NIH 3T3 Cell Line of Diverse Libraries Using Quantitative High-Throughput Screening. NIH 3T3 viability, CellTiter-Glo ATP luminescence, 48-72 h. Potency, µM (highest dose often 96.7 µM), hits mostly inhibitors. 4.3% of 94,000 active; further: nearly all actives have a fitted effect of over 55% in size
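Luminescent ATP readout (CellTiter-Glo, 10 min RT) after 48 or 72 hr compound exposure of NIH 3T3 cells seeded at 400 cells/well in 1536-well format; quantitative HTS.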
HEK293 tox = Cytotoxic Profiling in HEK 293 Cell Line of Diverse Libraries Using Quantitative High-Throughput Screening. 6.6% of 94,000 active. HEK 293 viability, ATP luminescence (CellTiter-Glo), 48-72 h. Potency, µM (doses to about 115 µM), actives largely listed as inhibitors; further: nearly all actives have a fitted effect of over 60% in size
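Read-out: CellTiter-Glo ATP luminescence. Cells: HEK 293, 250 cells/well. Exposure: 48 or 72 hr, 37 degree Celsius.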
GPT2 inhibitor = Primary qHTS assay for inhibitors of Glutamate pyruvate transaminase 2 (GPT2) | Alanine aminotransferase 2 (Homo sapiens), Q8TD30 | Recombinant GPT2, coupled pyruvate oxidase/HRP Amplex Red fluorescence | Potency, µM (titrated, usually from 57.7 µM), hits mostly inhibitors | 0.25% of 100,000 active | AID 1671188, 2021; further: nearly all actives have a fitted effect of over 60% in size
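Fluorescence read-out: pyruvate from GPT2 turnover coupled to pyruvate oxidase, HRP and Amplex Red (0.2mM ThPP, 0.2U/mL PO and HRP, 50uM Amplex final). Substrates 250uM a-KG, 2mM L-alanine; enzyme 10ng/uL; 30 min RT.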
Of the large screens only hits and unclear results are named; the others gave an inactive call; ! = not active in a repeat. Rows were chosen to be rich in hits. Some 10% of all compounds tested hit in one or more screens of this group. Unless noted, the call rests on the fitted dose curve; in most records, active means well fitted curve in the direction sought with a large enough effect; inconclusive means small, poorly fitted or top-dose-only effect, or another doubt; inactive means no such curve, though single readings can be large; an effect the other way counts as inactive or inconclusive.

Cc1ccc(C(=O)NC(C(=O)N2CCCC2)C2CCN(C(=O)c3ccc4c(c3)OCO4)CC2)cc1 (stereo not drawn)	GPT2 inhibitor inconclusive
O=C(NC1CCCCCCC1)C1CCN(C(=O)c2ncn3c2COC(c2ccccc2)C3)CC1 (stereo not drawn)	FLuc inh 18µM
CCC(=O)N1CCN(C2CCN(CCC(C)C)C2=O)CC1 (stereo not drawn)	none
Cc1ccccc1OCc1nc(C2CN(C(=O)c3cc(F)ccc3F)C2)no1	HEK293 tox inconclusive
O=C(c1ccccc1)N1CC[C@H](c2nc3ccc(F)cc3[nH]2)C1	HEK293 tox inconclusive
O=C(NCc1ccccc1)O[C@H]1COCCN(c2nc3ccccc3s2)C1	3T3 cytotox inconclusive, HEK293 tox inconclusive
O=C(NC1CCN(c2cc(-c3ccccc3)[nH]n2)CC1)c1cccc(Cl)c1	3T3 cytotox inconclusive, HEK293 tox 28.2µM
O=C(NC1CCCC1)c1ccc(OC2CCN(CCCC(F)(F)F)CC2)c(Cl)c1	3T3 cytotox inconclusive, HEK293 tox 32µM
Cc1ccc(C2NC(=O)N(CC(=O)Nc3cc(F)ccc3F)C3=C2C(=O)OC3)cc1 (stereo not drawn)	HEK293 tox inconclusive
COc1ccc(NC(=O)Nc2cccc(-c3ccc(N4CCC(C)CC4)nn3)c2)cc1OC	hNpr1 antagonist 3.2µM, FLuc inh 0.1µM, 3T3 cytotox inconclusive, HEK293 tox inconclusive
CSc1cccc(NC(=O)C2CCN(C(=O)c3ncn4c3COC(c3ccc(F)cc3)C4)CC2)c1 (stereo not drawn)	hNpr1 antagonist inconclusive, FLuc inh inconclusive
O=c1n(-c2ccc([N+](=O)[O-])cc2)nc2n1CCN(Cc1ccccc1)C2	3T3 cytotox inconclusive, HEK293 tox 28.2µM
CC(C)CNC(=O)Nc1cccc(-c2ccc(N3CCC(C)CC3)nn2)c1	hNpr1 antagonist 7.1µM, FLuc inh 0.32µM
O=C(c1ccccc1F)N1CCC2(CC1)NCCc1c2[nH]c2ccccc12	HEK293 tox 79µM
Cc1ncc2n1C(=O)N(C1CCN(Cc3ccc(OC(F)(F)F)cc3)CC1)C2	hNpr1 antagonist inconclusive, 3T3 cytotox inconclusive, HEK293 tox 14µM
COc1cccc(N2CC(C(=O)NCc3cccs3)NC2=O)c1 (stereo not drawn)	3T3 cytotox inconclusive, HEK293 tox inconclusive
Cc1nn(-c2ccccc2)c(Oc2ccccc2F)c1CCC(=O)NCc1ccco1	hNpr1 antagonist inconclusive, 3T3 cytotox inconclusive, HEK293 tox 45µM
O[C@@H]1C[C@@H](c2nc(-c3ccc4c(c3)OCO4)no2)N(Cc2ccccn2)C1	FLuc inh 45µM, HEK293 tox inconclusive
COc1ccc(C(=O)N2CCC3(CC2)NCCc2c3[nH]c3ccccc23)cc1	HEK293 tox 79µM
O=C(NCc1cccnc1)c1nc(-c2ccc(Cl)nc2)c2ccccn12	3T3 cytotox inconclusive, HEK293 tox 79µM (no result: hNpr1 antagonist, FLuc inh)
COc1cccc(-c2cc(C(=O)NCc3cccs3)c3cnn(C)c3n2)c1	3T3 cytotox 25µM!, HEK293 tox inconclusive (no result: hNpr1 antagonist, FLuc inh, GPT2 inhibitor)
COc1cccc(-c2cc3c(=O)n(CCNC(=O)c4cccnc4)ccn3n2)c1	FLuc inh inconclusive
Cc1noc2c(-c3cccnc3N(C)C)cc(-c3ccccc3)nc12	3T3 cytotox inconclusive, HEK293 tox inconclusive
Nc1ncc(-c2ccc(-c3cc(NC4CCCC4)nc4[nH]ccc34)cc2)[nH]1	FLuc inh inconclusive
COc1cc2c(CCNC(C)=O)c[nH]c2cc1Cl	none (no result: hNpr1 antagonist, FLuc inh, 3T3 cytotox, HEK293 tox)
c1ccc(-c2cn3c(n2)CO[C@@H](CNCc2ccc4ccccc4n2)C3)cc1	3T3 cytotox inconclusive, HEK293 tox inconclusive
CCc1cccc(NC(=O)c2cc3n(n2)CC(c2ccc(Cl)cc2)OC3)c1 (stereo not drawn)	hNpr1 antagonist inconclusive, 3T3 cytotox inconclusive, HEK293 tox inconclusive
O=C(Nc1cccc(C(F)(F)F)c1)N1C[C@@H](F)[C@@H](OCc2nc3ccccc3[nH]2)C1	3T3 cytotox 100µM, HEK293 tox 100µM
O=C(NCC(F)(F)F)C1CCCN(Cc2cccc(-c3ccc(F)cc3F)c2)C1 (stereo not drawn)	3T3 cytotox inconclusive, HEK293 tox inconclusive (no result: hNpr1 antagonist, FLuc inh)
O=C(Cc1ccccc1)N1CCC(Oc2cnc3c(ccn3-c3cncnc3)c2)CC1	3T3 cytotox inconclusive, HEK293 tox 56.2µM
O=C(CC(c1cccc([N+](=O)[O-])c1)c1c[nH]c2ccccc12)NCCc1ccccc1 (stereo not drawn)	hNpr1 antagonist inconclusive, 3T3 cytotox 25µM, HEK293 tox 32µM
NC(=O)c1ccc(F)c2c1C[C@@H](N(C1CCC1)C1CCC1)CO2	none (no result: hNpr1 antagonist, FLuc inh, 3T3 cytotox, HEK293 tox)
O=C1c2cnc(-c3ccc(F)cc3)nc2OCCN1Cc1ccc(F)cc1F	3T3 cytotox inconclusive, HEK293 tox inconclusive
O[C@@H]1C[C@@H](c2nc(-c3ccc4c(c3)OCO4)no2)N(CCCc2ccccc2)C1	FLuc inh 35µM, 3T3 cytotox inconclusive, HEK293 tox inconclusive
CC(Cc1ccncc1)Nc1nccc(-c2cnn(-c3ccccc3F)c2)n1 (stereo not drawn)	FLuc inh inconclusive, 3T3 cytotox inconclusive, HEK293 tox 35.5µM
C[C@H]1CCCN1C(=O)c1nnc(COc2cccc(C(F)(F)F)c2)n1-c1cccnc1	3T3 cytotox 100µM, HEK293 tox inconclusive
CCOC(=O)C1(Cc2ccccc2F)CCCN(C(=O)CCc2c[nH]c3ccccc23)C1 (stereo not drawn)	hNpr1 antagonist inconclusive, 3T3 cytotox inconclusive, HEK293 tox 35µM
CNC(=O)[C@H]1C[C@]2(CCCCNC2=O)N(C(=O)c2ccco2)[C@H]1c1ccccc1	3T3 cytotox inconclusive (no result: hNpr1 antagonist, FLuc inh, GPT2 inhibitor)
Cc1cc(Cn2cc3c4c(cccc42)[C@H](CC(C)C)N[C@H](C(=O)O)C3)no1	none
CCNC(=O)N1CCC(Cc2ccc(C(=O)Nc3cccc(F)c3)cc2)CC1	hNpr1 antagonist 11µM, FLuc inh 25µM, 3T3 cytotox inconclusive, HEK293 tox 40µM
O=C1N[C@@H]2CCN(C(=O)c3ccc(-c4ccccc4)cc3)[C@@H]2C(=O)N1Cc1ccccc1	FLuc inh inconclusive, 3T3 cytotox 112µM, HEK293 tox inconclusive
Cc1cccc(-c2nc3ccc(C(=O)NCCN4CCOCC4)cc3o2)n1	3T3 cytotox inconclusive (no result: hNpr1 antagonist, FLuc inh)
O=C(c1ccc(-c2ccc(N3CCSCC3)nc2)cc1)N1CCCCC1	hNpr1 antagonist 10µM, FLuc inh inconclusive, 3T3 cytotox 35µM, HEK293 tox inconclusive
Cc1ccc(Nc2ccnc(N3CCC(NC(=O)Nc4ccc(Cl)cc4)CC3)n2)cc1	3T3 cytotox 22µM, HEK293 tox 25µM (no result: hNpr1 antagonist, FLuc inh)
CCN(C(=O)CCC(=O)N1CCc2nc3cc(-c4ccc(OC)cc4)[nH]n3c(=O)c2C1)c1ccccc1	FLuc inh 16µM, 3T3 cytotox inconclusive, HEK293 tox inconclusive
CCn1ccc(C(=O)N2CCC(C(=O)N3CCCCCCNC(=O)CC3)CC2)n1	none
CN(C)c1ccc(CN2CCOC[C@H]2c2ncc(-c3ccc(F)cc3F)[nH]2)cc1	3T3 cytotox inconclusive, HEK293 tox inconclusive, GPT2 inhibitor inconclusive
O=C(c1cccnc1)N1CCC2(CC1)NCCc1c2[nH]c2ccccc12	none
